# Most compounds without a hit are left out; they make up all but 4.9% or so of the library.
# Beta cell apopt – blocks beta cell apoptosis. INS-1E cytokine-induced death, ATP luminescence, 48 h; percent of positive-control rescue, neutral wells zero. 300,000 compounds, 0.8% hits. protection from apoptosis, % (concentration not given with the values);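 active means Every replicate reaches about 75%, or at least half do and their mean reaches it too, limit read from the data; inconclusive means At least half of replicates reach the limit but their mean does not; inactive means Under half of replicates reach the limit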;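 further: higher means more ATP so stronger rescue from cytokine killing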
# PP5 inh – blocks human protein phosphatase 5 activity; 320,000 compounds, 0.18% hits; purified PP5c, OMFP substrate fluorescence; P53041; inhibition, % at 6.7 µM;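 active means inhibition above the campaign's mean inhibition across all tested compounds plus 3 SD, cut at about 9.5% in these data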
# Target sequence (P53041 whole entry, looked up): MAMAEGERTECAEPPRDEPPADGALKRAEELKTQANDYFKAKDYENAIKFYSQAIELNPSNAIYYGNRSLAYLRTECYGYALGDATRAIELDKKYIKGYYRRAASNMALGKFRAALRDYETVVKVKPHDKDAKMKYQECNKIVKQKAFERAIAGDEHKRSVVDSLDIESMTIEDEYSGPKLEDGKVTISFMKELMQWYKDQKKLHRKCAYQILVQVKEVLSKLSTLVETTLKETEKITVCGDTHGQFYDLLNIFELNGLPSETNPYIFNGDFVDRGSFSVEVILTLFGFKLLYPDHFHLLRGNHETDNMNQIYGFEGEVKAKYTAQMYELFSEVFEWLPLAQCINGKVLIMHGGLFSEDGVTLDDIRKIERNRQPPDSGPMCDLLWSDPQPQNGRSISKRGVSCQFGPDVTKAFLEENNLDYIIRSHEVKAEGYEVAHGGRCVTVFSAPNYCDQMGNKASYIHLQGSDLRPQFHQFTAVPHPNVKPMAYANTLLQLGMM
# PP1 counter – blocks human PP1-alpha phosphatase, a PP5 counter-screen; purified PP1alpha, OMFP fluorescence; 320,000 compounds, 0.9% hits; inhibition, % at 6.7 µM; AID 2235;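 active means inhibition above the mean inhibition of all tested compounds plus 3 SD, computed separately for each screening campaign, cut at about 15% in these data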
# Mdm2 MdmX PPI – human Mdm2/MdmX binding inhibition; SaOS-2 split-luciferase Mdm2/MdmX complementation, luminescence; inhibition, % at 8 µM; 330,000 compounds, 3% hits; AID 485346;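 active means inhibition of at least 50% at 8 µM in the primary screen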
# Calb FLC – C. albicans growth modulation with fluconazole. C. albicans CaCi-2 (fluconazole-resistant clinical isolate) + fluconazole, Alamar Blue growth, 48 h. growth inhibition, % (concentration not given with the values). 300,000 compounds, 0.57% hits;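 active means growth inhibition above about 58% in most replicates, limit read from the data, passing the limit was not always enough; inconclusive means exactly half the replicates above a set limit; inactive means most replicates below a set limit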;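 further: all wells also contain fluconazole at 8 µg/ml as a sub-toxic cotreatment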
# CSC inhib – blocks cancer stem cells; cancer stem cell-like cells viability, luminescence; inhibition, % at 7.5 µM; 300,000 compounds, 1.1% hits; AID 2717; in the data active means inhibition above about 75%; inconclusive means no clear call, values can overlap the other calls; tested in HMLE shEcad cells
# A number is an active result; 0 = inactive; ? = inconclusive; - = not tested or not shown.
SMILES,Beta cell apopt,PP5 inh,PP1 counter,Mdm2 MdmX PPI,Calb FLC,CSC inhib
CCc1cc(=O)n2[nH]c(C)c(-c3ccc(OC)cc3)c2n1,0,0,0,0,0,0
CCOC(=O)c1sc(Nc2ccccc2)nc1C,0,0,0,0,0,0
O=C(CN1C(=O)/C(=C/c2ccccc2F)Oc2ccccc21)N1CCN(c2ccccn2)CC1,0,0,0,0,0,0
Cc1nn(-c2ccccn2)c(C)c1Oc1ccccc1O,0,0,0,0,0,0
CCN1CCN(Cc2ccc(NC(=O)c3ccc(C)c(NC(=O)c4csc(-c5ccncc5)n4)c3)cc2C(F)(F)F)CC1,0,0,0,0,0,0
CCC(C)[C@@H](CN)NCC1(c2ccccc2)CC1 (some centres not stated),0,0,0,0,-,0
COc1ccc(C2C(C(=O)c3ccco3)=C(O)C(=O)N2CCCn2ccnc2)c(OC)c1 (configuration not stated),0,0,0,0,0,0
O=[N+]([O-])c1ccc(S(=O)(=O)Nc2ccc(-c3csc(-c4ccccc4)n3)cc2)cc1,0,0,0,0,0,100
CC(=O)Oc1ccc(C(=O)Nc2ccc(C3(C#N)CCCC3)cc2)cc1,0,0,0,0,0,96
CCCCCCCN1C(Nc2ccccc2)=NC[C@@H]1Cc1ccccc1,0,0,0,0,84,0
CCOC(=O)c1cc(C)n(CCc2ccccc2)c1C,0,0,0,0,0,0
CC(=O)C1C(=O)CC(C)(O)C(C(C)=O)C1c1ccccc1 (configuration not stated),0,0,0,0,0,0
O=C(CCN1C(=O)/C(=C/c2ccco2)SC1=S)Nc1ccc(C(=O)O)c(O)c1,-,0,0,0,0,-
Cn1nc(C(C)(C)C)cc1C(=O)NCc1ccc(N2CCCC2=O)cc1,115.8,0,0,0,?,0
Cc1ccc(Cn2cnc3ccccc32)cc1C,0,0,0,0,0,0
Cc1ccc(C(=O)C2=C(O)C(=O)N(Cc3cccnc3)C2c2cccc(Oc3ccccc3)c2)o1 (configuration not stated),0,0,45,0,0,0
CCCOc1ccc(C(=O)C(CN2CCCC2)c2ccccc2)cc1 (configuration not stated),0,0,0,-,0,101
COc1ccc(NC(=O)Cn2c(=O)n(-c3ccc(OC)cc3OC)c(=O)c3c(C)c(C)sc32)cc1,0,0,0,0,0,0
Cc1ccc(SC/C(O)=C(\C#N)c2nc3ccccc3s2)cc1,0,0,0,0,88,0
O=C(Nc1ccccc1Cl)c1ccc([N+](=O)[O-])o1,0,0,0,0,100,0
CCOC(=O)C1(c2nc(N)cs2)COC(=O)C1 (configuration not stated),0,0,0,0,0,0
CS(=O)(=O)NN1C(=O)c2ccccc2NC1c1cccc2cccnc12 (configuration not stated),0,0,0,0,80,0
COc1cc(OC)cc(C(=O)NNC(=O)c2cc3ccccc3cc2O)c1,0,-,-,0,81,0
CC(C)(C)Sc1ccc2nc3c(n2c1)CCCC3,100.7,0,0,0,0,0
O=C1CCCCC/C1=N/Nc1ccc(OCc2ccccc2)cc1,0,0,0,0,94.1,0
SMILES,Beta cell apopt,PP5 inh,PP1 counter,Mdm2 MdmX PPI,Calb FLC,CSC inhib
Cc1noc(/C=C/c2ccco2)c1S(=O)(=O)N1CCC(C(=O)N2c3ccccc3CC2C)CC1 (configuration not stated),0,0,17.4,0,0,0
O=[N+]([O-])c1ccc(S(=O)(=O)Nc2nc3ccccc3nc2Nc2ccccc2)cc1,0,0,0,0,105,0
COc1ccc(COc2cc(-c3cccc(OC)c3)nc3ccc(NC(=O)c4ccc(N(C)C)cc4)cc23)cc1,0,0,0,0,0,80
C/C(=N\Nc1nc(C)cc(-c2ccccc2)n1)c1ccccc1,82,0,0,0,0,0
COc1ccc(C/C(O)=C(\C#N)c2nc3ccccc3s2)cc1,-,0,0,0,94,-
CN(C)C(=O)C1C2NC(=S)N(c3cccc(Cl)c3)C1(C)Oc1ccc(Cl)cc12 (configuration not stated),0,0,0,0,0,0
Cc1ccccc1OCCn1c(C)nc2ccccc21,78,0,0,0,0,0
O=C(Nc1nc(-c2ccccn2)cs1)C1CC1,0,0,0,0,0,0
O=C(N/N=C/c1ccc(OC2CSC2)cc1)c1ccccc1,0,0,0,0,0,89
COc1ccc(/C=N/NC(=O)CNC(=O)c2ccc3c(c2)OCCO3)c(C(=O)O)c1OC,0,0,0,0,0,0
CCC1=NN(C(=O)c2ccc(Cl)cc2)C(O)(c2ccc(C)cc2)C1 (configuration not stated),0,-,-,0,0,98.9
Cc1cc(C)n(-c2ccc(C(=O)NC3CCCCC3)cc2)n1,0,0,0,0,0,0
CC(Cc1ccco1)NC(=O)c1ccc(C(F)(F)F)cc1 (configuration not stated),0,0,0,0,0,0
CCCn1c(=O)[nH]c(=O)c2c1nc(-c1ccc(OC)c(Br)c1)n2CCOC,0,0,0,0,0,0
CCCn1nnnc1NC(=O)c1ccc2ccccc2c1,0,0,0,0,116,0
CCN(CC)c1ccc(C(=O)N/N=C/c2ccccc2OC(F)F)cc1,80,0,0,0,?,0
CC(C)Nc1nc(NC(C)C)nc(SCCOC(=O)Nc2ccc(Cl)cc2Cl)n1,0,0,0,0,0,90
COc1ccc2c(c1)c(=O)oc1cc(OCC(=O)N3CCCC(C)C3)ccc12 (configuration not stated),0,0,15.5,0,0,0
Cc1ccc(-n2ncc3c(N4CCCC4)ncnc32)c(C)c1,-,0,0,0,0,0
CC(=O)c1ccc(S(=O)(=O)NCCc2csc(-c3cccnc3)n2)cc1,0,0,0,0,0,0
COc1cc2c(cc1OC)C(c1cc(C)ccc1C)CC(=O)N2 (configuration not stated),0,-,-,0,0,0
COc1ccc(Br)cc1/C=C/C(=O)Nc1ccc2ccccc2c1,0,0,0,0,0,77
Fc1ccccc1N=C1NN=C(c2ccccc2)CS1,97,0,0,0,0,0
CCCC(C)C(=O)Nc1nc(C)c(-c2csc(Nc3ccc(Cl)cc3)n2)s1 (configuration not stated),100,0,0,0,0,0
CCn1c(C)c(C)c2cc(C(=O)N3CCc4ccccc4C3)ccc21,113,0,0,0,0,0

# High-throughput results: PubChem, several laboratories
